Yeast superoxide: reduction of superoxide in aged yeast, primary screen, HTS | 0.18% of 330,000 active | S. cerevisiae aged cells, superoxide DHE fluorescence; active compounds read low | superoxide response (% of plate mean), % at 10 µM | AID 2690, 2010;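 active = superoxide response under a set limit, about three screen SD below normal, cut at about 65% in these data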;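 also: yeast aged for seven days with compound at 30 °C before DHE staining; 100% = average MFI of all compound-treated wells on the plate with controls excluded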
SUMO Mot1 rescue: yeast Mot1-301 growth rescue at high temperature, primary screen, SUMOylation pathway inhibitor project, S. cerevisiae, ATP luminescence, 38.5C. S. cerevisiae Mot1-301 growth rescue; percent above DMSO median, 100 means doubled. growth rescue, % at 18.8 µM. 1% of 320,000 active. AID 2716, 2010;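 active = every valid replicate shows activation above 250% relative to neutral control wells; inactive = the rest, any valid replicate at or below 250%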;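 also: OY570 slx delta 5 strain wells were the positive control but not used for scaling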
aDG glyco up: activators of alpha-DG glycosylation, primary screen, uHTS, Pro5-aDG cells, AlphaScreen; alpha-DG glycosylation AlphaScreen (IIH6); 0% Pro5, 100% B10-LARGE cell signal; 0.22% of 360,000 active; activation, % at 10 µM; AID 624168, 2012;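 active = activation of at least 8% versus controls, or a plate z-score of at least 8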;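 also: Pro5 are CHO cells carrying HIG-tagged alpha-DG that lacks glycosylation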
MPTP inh: mitochondrial permeability transition pore inhibitors, primary screen, biochemical, isolated mouse mitochondria, absorbance | inhibition, % at 10 µM | Ca2+ swelling absorbance, 30 min | 1.4% of 360,000 active | AID 602449, 2012;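 active = inhibition of 50% or more, scaled per plate between neutral and stimulator controls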;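 also: 0% = DMSO wells given calcium and 100% = 1 mM EGTA wells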
FAS TE block: FAS thioesterase domain inhibitors, primary screen, biochemical, fluorescence intensity, uHTS. recombinant FAS-TE, OMFH fluorogenic substrate, fluorescence endpoint. inhibition, % at 15 µM. 0.67% of 360,000 active;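 active = compounds whose normalised, plate-corrected inhibition of enzyme fluorescence in the single-dose primary screen is 50% or more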;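 also: 0% = DMSO with enzyme and 100% = substrate without enzyme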
Cardio protect: cardioprotection against H2O2-induced cell death, primary screen, uHTS, H9c2 cells, ATPLite luminescence. H9c2 cardiomyocytes, H2O2 injury protection, 2 h. protection from H2O2 cell death, % at 20 µM. 0.63% of 360,000 active. AID 588492, 2011;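 active = compounds giving at least 50% protection of heart cells from peroxide-induced death in the single-dose screen, raw or plate-pattern-corrected value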;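 also: 0% = DMSO wells with peroxide and 100% = DMSO wells without peroxide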
An asterisk follows results filed as active; . = no result shown. Most compounds without a hit are left out; they make up all but 3.8% or so of the library.

SMILES | Yeast superoxide | SUMO Mot1 rescue | aDG glyco up | MPTP inh | FAS TE block | Cardio protect
CN(C)CCCNCC(=O)NN(c1ccccc1)c1ccccc1 | 99.2 | -15.3 | . | . | . | .
O=C(O)c1cccc(C(=O)O)c1 | 98.2 | 384.2* | 0.3 | 1.0 | -1.7 | 3.6
CN1CCCCCC1C(=O)N1CCC(N2CCC(C(=O)N3CCOCC3)CC2)CC1 (configuration not stated) | 80.9 | 270.4* | -0.1 | 1.8 | -6.5 | -1.3
COc1ccc(S(=O)(=O)C(C#N)c2nc3ccccc3nc2N2CCC(C)CC2)cc1 (configuration not stated) | 97.7 | 20.3 | . | . | . | .
C/C(=N\NC(=O)c1cccc(N/N=C(\C)c2ccncc2)c1)c1ccncc1 | 94.6 | -3.3 | 0.0 | 14.1 | -7.6 | 68.3*
CCOC(=O)[C@]12CCC=C1N(CCC1=CCCCC1)C(=O)[C@H](CC(=O)NCCCCc1ccccc1)C2 | . | . | 0.0 | -0.6 | 6.3 | .
O=C(CCc1nc2ccccc2c(=O)[nH]1)NCc1ccco1 | 100.3 | 150.1 | -0.1 | -1.6 | -8.7 | 76.0*
Cc1ccc2nc(-c3ccccc3)cc(C(=O)NNC(=O)c3csc(N4CCOCC4)n3)c2c1 | 73.9 | 16.8 | -0.1 | -1.6 | 6.7 | 58.0*
N=c1c2c(-c3ccccc3)c(-c3ccccc3)n(Cc3ccco3)c2ncn1CCCO | 91.5 | 267.3 | 0.3 | 3.2 | 9.9 | -10.6
COc1ccc(N(CC(=O)NCCSc2ccccc2)S(=O)(=O)c2ccccc2)c(OC)c1 | 97.1 | -14.8 | -0.3 | -0.1 | 23.5 | 55.5*
COc1cc(/C=N\NC(=O)c2cccnc2)ccc1OC(=O)c1ccccc1Cl | 123.4 | 4.0 | 0.1 | 1.2 | 3.2 | 55.3*
COc1ccc(CCNC(=O)C(=O)NCC2CCCN2S(=O)(=O)c2ccccc2)cc1OC (configuration not stated) | 98.2 | 180.7 | -0.7 | 1.1 | -5.7 | 73.5*
COc1cc(/C=N/NC(=O)NC23CC4CC(CC(C4)C2)C3)ccc1OCC(N)=O | 111.0 | 40.1 | -0.2 | 0.0 | 4.0 | 62.4*
O=C(OCC(=O)N1CCCc2ccccc21)c1cccc(S(=O)(=O)N2CCc3ccccc32)c1 | 97.5 | 3.4 | -0.1 | -0.2 | 27.5 | -2.8
N#Cc1cnn2cc(-c3ncc(C(F)(F)F)cc3Cl)cnc12 | 108.5 | -6.2 | 0.2 | -0.3 | 0.4 | 59.1*
O=c1[nH]c(CSc2nnc(-c3cccnc3)n2C2CCCCC2)nc2ccccc12 | 77.1 | 6.9 | -0.3 | -1.6 | -2.0 | 88.9*
O=c1[nH]c(SCCOc2ccccc2F)nc2ccccc12 | 94.2 | -3.9 | -0.1 | -4.2 | 9.2 | 12.1
CC(C)(C)c1cc(NC(=O)C2(C)CCN2C(=O)C2(c3ccccc3)CC2)no1 (configuration not stated) | . | . | -0.4 | 1.6 | 11.9 | -3.3
COc1ccc(C(=O)OCC(=O)NC23CC4CC(CC(C4)C2)C3)c(OC)c1OC | 105.3 | 10.2 | 0.4 | -0.6 | 8.2 | -8.1
Cn1c(=O)c2c(nc(N3CCCCCC3)n2CCSc2nc3ccccc3o2)n(C)c1=O | 83.3 | 422.6* | -0.1 | -1.2 | 9.5 | 31.1
O=C(Cc1ccc([N+](=O)[O-])cc1)N/N=C/c1ccc([N+](=O)[O-])o1 | 121.2 | 46.0 | 10.2* | 0.3 | 1.6 | 5.5
O=c1[nH]c2cc(F)ccc2c2ccc(F)cc12 | . | . | 0.0 | -2.3 | 0.5 | 61.5*
OCCC1CN(Cc2cccn2-c2cccnc2)CCN1Cc1ccc(F)cc1 (configuration not stated) | 114.0 | 357.7* | -0.4 | 1.5 | -7.5 | 5.6
Cc1nnc(NC(=O)c2ccc(Br)o2)s1 | 105.6 | 0.6 | 0.0 | 1.1 | -4.1 | 2.4
Cc1c(NC(=O)c2cccs2)cccc1-c1nc2ccccc2s1 | 115.7 | 386.6* | 0.1 | 1.7 | 13.2 | -18.2
SMILES | Yeast superoxide | SUMO Mot1 rescue | aDG glyco up | MPTP inh | FAS TE block | Cardio protect
Fc1ccc(-n2cc(-c3ccccc3)c3c(N4CCOCC4)ncnc32)cc1 | 109.4 | 10.3 | 0.0 | -0.4 | 25.5 | 58.0*
CN(C)CCCNc1ccc(-c2n[nH]c(=O)c3ccccc23)cc1[N+](=O)[O-] | 99.7 | -20.8 | 0.1 | -0.3 | -7.2 | 55.1*
CCOC(=O)C1(Cc2ccccc2)CCCN(C(=O)c2ccc(-n3ccnc3)cc2)C1 (configuration not stated) | 99.0 | 1.1 | 0.1 | 1.7 | 2.0 | 2.0
CCN(CC)c1ccc(C(=O)NNC(=O)CNC(=O)c2cccs2)cc1 | 103.8 | 3.7 | -0.2 | 0.8 | -4.8 | -4.1
CC(=O)c1ccc(N2CCN(c3ccc(S(=O)(=O)NCCCN(C)C)cc3[N+](=O)[O-])CC2)cc1 | 88.3 | . | 1.5 | 36.5 | -23.4 | -19.8
CN(Cc1nccs1)C(=O)C1CCC(=O)N(CCc2ccc(Cl)cc2)C1 (configuration not stated) | 79.0 | -7.7 | -0.3 | -0.8 | -0.5 | 1.0
O=C1c2ccccc2NC(c2cccs2)N1O (configuration not stated) | . | . | -0.4 | -3.0 | -4.9 | 17.3
CC1(Cc2ccccc2OC(F)(F)F)C(=O)Nc2ccc(-c3ccsc3)cc21 (configuration not stated) | . | . | 0.5 | 1.2 | 24.1 | -8.0
CCc1ccc(N(C(=O)Cn2nnc(-c3ccccc3)n2)C(C(=O)NC2CCCCC2)c2ccccn2)cc1 (configuration not stated) | 104.5 | -17.9 | 0.0 | 1.0 | 28.8 | -2.8
O=S(=O)(c1cccc(F)c1)N1CCN(c2nc(-c3cccnc3)nc3ccccc23)CC1 | 95.5 | 3.8 | -0.7 | -2.2 | 35.1 | 59.1*
CCOC(=O)C1(C)CCN1C(=O)c1ccco1 (configuration not stated) | . | . | -0.1 | 0.1 | -4.7 | 3.6
Cc1cc(C)c(C#N)c(SCc2ccccc2)n1 | 122.4 | 19.8 | 1.1 | 3.0 | 21.8 | -9.9
C[C@@H]1CN([C@H](C)CO)C(=O)c2c(c3ccccc3n2C)-c2ccccc2CO[C@@H]1CN(C)S(=O)(=O)c1cccs1 | . | . | 0.2 | -0.8 | 13.5 | -2.2
CC1=C(C(=O)N(C)C)CC(CC(=O)NCc2ccco2)C(=O)N1Cc1ccccc1 (configuration not stated) | . | . | -0.1 | -1.3 | -6.3 | -10.6

Assay outcomes (PubChem BioAssay)
